78 molecules from PubChem BioAssay AID588692 (Broad Institute, 2011) can be followed below.

Out of some 360,000 compounds screened, about 830 (0.23%) were called active.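 The calls were made as follows: active = mean luciferase reporter signal, scaled so untreated is 0 and the glycosylation-blocking control 100, at or above a set limit in every replicate; inconclusive = mean reaches the limit but not every replicate does; inactive = mean below the limit.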 Only a selection was taken, and actives are over-represented in it overall.

The nature of the assay: increase of ERlucT glycosylation luciferase signal, primary screen, N-linked glycosylation inhibitor project, D54 ERlucT cells, luminescence, set 2 (AID 588692).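 Also: luciferase carries N-glycosylation sites so blocking glycosylation raises the light; 0% = median of neutral control wells and 100% = median of 100 nM tunicamycin wells.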 Conditions: 24 h, at 12.5 µM, hits give high values, percent of 100 nM tunicamycin response.
Turning to `CC(=O)NCC(=O)N(Cc1ccco1)C1(C(=O)NC2CCCC2)CCCCC1`, the reporter increase is -0.741% (inactive).

For the molecule `CC1CCCC(NC(=O)c2cc(-c3ccncc3)nc3ccccc23)C1C` (stereo not drawn), the reporter increase was 0.382% (inactive).

As for `O=C(NCCCn1ccnc1)c1cc(Br)c(Br)s1`, the reporter increase was -1.37% (inactive). Regarding `O=C(NCN1CCN(CCO)CC1)c1cnccn1`, the reporter increase was 1.41% (inactive).

In the case of `Cc1ccc(C(=O)Nc2ccc(NC(=O)c3cccs3)cc2)c(C)c1`, the reporter increase is 47.6% (active). Consider `O=C(c1ccc(N2CCCC2=O)cc1)N1CCN(c2ccc(C(F)(F)F)cc2[N+](=O)[O-])CC1`, for which the reporter increase is -1.99% (inactive). As to `Cn1ccc(=Nc2ccc(NC(=O)c3ccc(N=c4ccn(C)c5ccc([N+](=O)[O-])cc45)cc3)cc2)cc1`, the reporter increase is 32.9% (active). Then `CC(Sc1nncs1)C(=O)NCc1ccc2c(c1)OCO2` (stereo not drawn), with -1.14% (inactive). On to `CCCc1nc2ccccc2c(C(=O)OCc2nnc(-c3cc(OC)c(OC)c(OC)c3)o2)c1CC`, for which the reporter increase is 1.91% (inactive). The figure for `CCOc1ccc2c(=O)c(-c3ccc4c(c3)OCCCO4)c(C)oc2c1` is -1.81% (inactive); for `CCCNC(=O)C1(C)CCN(C(=O)c2cc(F)ccc2C)C1` (stereo not drawn) it is -0.06% (inactive); for `NC(=O)CC(NC(=O)Cc1cccc2ccccc12)c1ccc(NCc2cc(F)ccc2F)c([N+](=O)[O-])c1` (stereo not drawn) it is 16% (inactive).

For the molecule `COC(=O)c1cccc(N(C(=O)c2ccco2)C(C(=O)NC2CCCC2)c2ccco2)c1` (stereo not drawn), the reporter increase is 1.26% (inactive). `Cc1ccccc1NC(=O)c1ccc(COc2ccc3c(C)cc(=O)oc3c2)cc1`: the reporter increase was -2.09% (inactive).

For the molecule `CC(=O)Nc1ccc(SCC(=O)NC(=O)c2ccc(Cl)cc2)cc1`, the reporter increase is -6.32% (inactive). In the case of `CN(C)S(=O)(=O)c1ccc(N2CCCC2)c(C(=O)Nc2cccc(F)c2)c1`, the reporter increase was 48.8% (active).

Consider `COc1cccc(OC)c1C(=O)Nc1ccc2c(c1)n(C)c(=O)n2C`, for which the reporter increase is 9.32% (inactive).

For the molecule `O=C(Nc1ccc(N2CCCC2=O)cc1)c1cncc(Br)c1`, the reporter increase was -9.16% (inactive). The figure for `O=C1[C@H]2[C@@H](c3ccc(Cl)cc3)N3C(=O)N(c4cccc(F)c4)C(=O)[C@@]3(Cc3ccccc3)[C@H]2C(=O)N1C1CCCCC1` is -1.72% (inactive); for `COCCCNC(=O)c1ccc(-c2c(C)noc2C)c2ccoc12` it is 19.8% (inactive). `CC(C)CC1C(=O)N(Cc2cn(CC3CCCCC3)nn2)CCS(=O)(=O)N1Cc1ccc(-c2ccc(Cl)cc2)cc1` (stereo not drawn): the reporter increase was -5.63% (inactive). Take `COc1cc(OC)cc(C(=O)NCCCn2ccnc2)c1`: the reporter increase is -1.14% (inactive). Then `CN(C(=O)CSc1nnc(-c2ccc3c(c2)OCO3)o1)C1CCS(=O)(=O)C1` (stereo not drawn), with 1% (inactive). Consider `COc1ccc(-c2coc3c(C(=O)NC(C)C)cccc23)c(C)c1`, for which the reporter increase was -2.53% (inactive). Take `CC[C@H]1OC(=O)[C@H](C)[C@@H](O[C@H]2C[C@@](C)(OC)[C@@H](O)[C@H](C)O2)[C@H](C)[C@@H](O[C@@H]2O[C@H](C)C[C@H](N(C)C)[C@H]2O)[C@](C)(O)C[C@@H](C)[C@@H]2N[C@@H](COCCOC)O[C@H]([C@H]2C)[C@]1(C)O`: the reporter increase was 0.0685% (inactive). As to `CCCCN(C)C(=O)c1ccc2c(c1)N(CC)C(=O)c1ccccc1S2(=O)=O`, the reporter increase is 2.3% (inactive). As for `Cn1c(=O)n(C)c2cc(NS(=O)(=O)c3ccc(F)cc3)ccc21`, the reporter increase is 27.7% (active). The figure for `CC1(C)CC(=O)C=C(NCc2ccncc2)C1` is 1.27% (inactive); for `CSc1cc(C)n(-c2ccccc2C)c(=S)c1C(C)=O` it is -0.347% (inactive). Then `CCc1c(C)n([O-])c2c([n+]1=O)CCCCC2`, with 2% (inactive); and `CCCNC(=O)C1(C)CCN(Cc2ccc(Cl)c(Cl)c2)C1` (stereo not drawn), with 0.635% (inactive).

`Cc1ccc2nc(SCc3nnc(-c4ccccc4[N+](=O)[O-])o3)c(C#N)cc2c1`: the reporter increase was 35.7% (active).

As for `CC(=O)c1ccc(S(=O)(=O)NC2CC(=O)N(c3ccc4c(c3)OCCO4)C2)cc1` (stereo not drawn), the reporter increase is 0.667% (inactive). As for `O=C(O)CC(Cc1ccccc1)C(=O)Nc1ccc([N+](=O)[O-])cc1` (stereo not drawn), the reporter increase was -1.27% (inactive). As for `CN(C)S(=O)(=O)c1ccc(N2CCCC2)c(C(=O)Nc2ccc(Br)cc2F)c1`, the reporter increase is -1.25% (inactive). Turning to `O=C(c1ccccc1)C(Cn1cncn1)C(Sc1ccccc1)c1ccccc1` (stereo not drawn), the reporter increase is -3.83% (inactive). Regarding `COCCn1c(SCC(=O)N2CCCCCC2)nc2c(c1=O)SCC2`, the reporter increase is 2.05% (inactive). In the case of `CC1CCN(c2ccc(-c3ccc(NC(=O)c4ccco4)cc3)nn2)CC1`, the reporter increase was -3.17% (inactive). Turning to `C=CCN1C(=O)c2ccc(C(=O)N3CCC(C(=O)OCC)CC3)cc2C1=O`, the reporter increase is 0.619% (inactive).

Regarding `Cc1ccc(S(=O)(=O)N2CCOCC2)cc1NC(=O)c1ccncc1`, the reporter increase is 0.492% (inactive).

Regarding `CN1CCN(Cc2nc3c(c(=O)n(C)c(=O)n3C)n2Cc2cccc3ccccc23)CC1`, the reporter increase is -0.438% (inactive). The figure for `O=C1[C@H]2[C@@H](c3ccc(F)cc3)N3C(=O)N(c4ccc(C(F)(F)F)cc4)C(=O)[C@@]3(Cc3ccccc3)[C@H]2C(=O)N1C1CCCCC1` is -7.93% (inactive); for `COCCn1cnc2c1c(=O)n(CC(=O)NN)c(=O)n2Cc1ccccc1` it is -0.206% (inactive); for `CC1(C)Cc2c(cnn2-c2cccc(F)c2)C(NC(=O)c2cc[n+]([O-])cc2)C1` (stereo not drawn) it is 1.53% (inactive). Take `O=C(NCCN1CCOCC1)c1cc(Sc2cccc(Cl)c2)nc2ccccc12`: the reporter increase is -2.52% (inactive).

As for `CC(C)c1ccc(NC(=O)CCN2C(=O)c3ccc([N+](=O)[O-])cc3C2=O)cc1`, the reporter increase is 1.26% (inactive). Then `CN(C)C(=O)N=NC(=O)N(C)C`, with 0.968% (inactive); and `CC1CCCCN1C(=O)Cn1c(=O)oc2cc(S(=O)(=O)N3CCCCC3)ccc21` (stereo not drawn), with -0.145% (inactive); and `COCCN(CCOC)S(=O)(=O)c1ccc(C(=O)Nc2nc3c(s2)CCc2ccccc2-3)cc1`, with -0.048% (inactive). With `Cc1cccc(S(=O)(=O)N2CN(CC3CCCO3)c3nc4ccccc4nc32)c1` (stereo not drawn), the reporter increase is 0.557% (inactive). Regarding `CC(=O)Nc1ccc2nc(NC(=O)CS(=O)(=O)c3ccc(F)cc3)sc2c1`, the reporter increase is 1.57% (inactive). Regarding `COc1cc(OC)c2c(-c3cccc(-c4cccc(N)c4)c3)cc(=O)oc2c1`, the reporter increase is 4.55% (inactive). For the molecule `CSc1ccc(/C=N/N2CCN(Cc3ccccc3Cl)CC2)cc1`, the reporter increase was 2.53% (inactive).

Take `CCOC(=O)[C@H]1[C@H]2COc3ccc(OC)cc3[C@@H]2N2C(=O)c3ccc(F)cc3NC(=O)[C@@]12C`: the reporter increase is 7.58% (inactive).

For `COc1ccc(OC)c2[nH]c(=O)c(CCNC(=O)C(=O)c3c[nH]c4ccccc34)cc12`, the reporter increase was -0.931% (inactive). For the molecule `Cc1ccc(C)c(NC(=O)C2Cc3ccccc3CN2C(=O)OCc2ccccc2)c1` (stereo not drawn), the reporter increase is -1.83% (inactive). Consider `COc1cccc(C(NC(C)=O)c2nc(-c3ccccc3OC)cs2)c1` (stereo not drawn), for which the reporter increase was 62.8% (active). On to `C=CCN(CC=C)S(=O)(=O)c1ccc(C(=O)Nc2nc3c(s2)CCc2ccccc2-3)cc1`, for which the reporter increase is 55.6% (active). Turning to `COc1cccc(C(NC(C)=O)c2nc(-c3cnc4ccccc4c3)cs2)c1` (stereo not drawn), the reporter increase is 1.72% (inactive).

As to `Cc1nc(-c2ccccc2)sc1-c1nnc(C2CC2)o1`, the reporter increase is 0.986% (inactive). Then `CC(CNS(=O)(=O)c1ccc(Br)cc1)CN(C)C` (stereo not drawn), with 0.673% (inactive). In the case of `Fc1ccc2nc(-c3ccccc3)nc(SCc3nnc(-c4ccccc4)o3)c2c1`, the reporter increase is -4.84% (inactive).

For `COc1ccccc1-c1nnc2n1N=C(c1ccc(OC(F)F)c(OCC3CC3)c1)CS2`, the reporter increase is 5.65% (inactive). In the case of `Cc1[nH]nc(-c2ccc(OCc3cnn(-c4ccccc4)c3)cc2O)c1Oc1ccc(Cl)cc1`, the reporter increase was -4.08% (inactive). As for `CC(C)C[C@H](NC(=O)NCCc1ccc(Cl)cc1)C(=O)O`, the reporter increase is 0.0345% (inactive). `Cc1ccc(S(=O)(=O)NN=C2CC(C)(C)CC(=O)C2(C)C)cc1`: the reporter increase was -0.913% (inactive).

Regarding `NC(=O)CC(NC(=O)Cc1ccc(Br)cc1)c1ccc(NC2CC3CCC2C3)c([N+](=O)[O-])c1` (stereo not drawn), the reporter increase was 43% (active). With `CSCCC(C(=O)NC1=NCCS1)N1C(=O)c2ccccc2C1=O` (stereo not drawn), the reporter increase was -0.003% (inactive). Turning to `CC12CN(Cc3ccccc3)CC(C)(CN(Cc3ccccc3)C1)C2=NO`, the reporter increase is -0.263% (inactive). The figure for `Cc1ccc(S(=O)(=O)NC(=O)N2CCCN(Cc3ccc(F)cc3)CC2)cc1` is -2.48% (inactive); for `O=C(COC(=O)Cn1cnc2ccccc21)Nc1cccc2c1C(=O)c1ccccc1C2=O` it is 103% (active); for `CCN(CC)CCNCC(=O)Nc1ccc(Oc2ccccc2)cc1` it is 0.423% (inactive). Turning to `COc1ccc2c(c1)[C@H]1[C@H](CO2)[C@H](c2ccccc2)[C@]2(C)C(=O)Nc3cc(F)c(F)cc3C(=O)N12`, the reporter increase is 42% (active). In the case of `CN(C)c1ccc(/C=C/C(=O)c2ccc(C(C)(C)C)cc2)cc1[N+](=O)[O-]`, the reporter increase was 32.9% (active). For the molecule `COc1ccc(-c2c(C#N)cnc(C)c2C)c(O)c1OC`, the reporter increase is 1.16% (inactive). Consider `Cc1sc2ncnc(SCC(=O)Nc3ccc(CN4CCCC4)cc3)c2c1C`, for which the reporter increase is -0.51% (inactive). Turning to `CCN(CC(=O)Nc1c(F)cccc1F)C(=O)C1CCC1`, the reporter increase was 0.369% (inactive). The figure for `COc1cccc(C(=O)N2CCC(n3nccc3NC(=O)C3CCOC3)CC2)c1` (stereo not drawn) is 0.842% (inactive).
